Screening results as filed in PubChem.
FBPA Giardia inh – blocks Giardia fructose-bisphosphate aldolase activity. purified Giardia FBPA. Potency, µM (doses to about 59.6 µM), hits mostly inhibitors. 0.71% of 290,000 active. AID 2451; further: nearly all actives have a fitted effect of over 55% in size
Target sequence (A8B2U2 whole entry, looked up): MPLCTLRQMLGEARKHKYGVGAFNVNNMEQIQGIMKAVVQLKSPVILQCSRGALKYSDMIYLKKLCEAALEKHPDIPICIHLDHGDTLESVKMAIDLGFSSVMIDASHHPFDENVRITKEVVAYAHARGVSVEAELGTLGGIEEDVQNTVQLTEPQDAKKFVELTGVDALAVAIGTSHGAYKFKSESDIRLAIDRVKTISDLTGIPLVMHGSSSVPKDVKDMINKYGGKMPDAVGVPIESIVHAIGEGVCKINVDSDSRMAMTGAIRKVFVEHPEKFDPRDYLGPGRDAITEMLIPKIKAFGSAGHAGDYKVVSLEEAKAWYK
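40 nM FBPA preincubated 10 min at RT with compound (up to 57.5 uM final), then substrate plus GAPDH/TPI/NAD/arsenate coupling and diaphorase/resazurin added. Fluorescence read after 20 min at RT, 525/598 nm.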
Cycloheximide cs – counter-screen hit for Shiga toxin inhibitors, cycloheximide; AID 2314; 12% of 300,000 active; cell reporter, cycloheximide protein synthesis inhibition counterscreen; max response, %; in the data active means max response mostly above about 13%, no sharp cut-off; inactive means mostly below about 14%; further: read at 38.3 µM for the half of the compounds with a filed dose
NS1 inh – inhibitors of influenza NS1 protein function. Potency, µM (highest dose often 46.1 µM). 0.4% of 270,000 active; calls by dose curve; further: actives are rising curves; nearly all actives have a fitted effect of over 50% in size
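OD600 was taken as the measure of yeast growth restored by compound in an NS1-expressing S. cerevisiae strain. Cells had been washed out of glucose medium and diluted 1:100 into galactose -URA medium, pH 6.0.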
Shiga inhibitor – inhibitors of Shiga toxin in Vero cells | Vero cells, Shiga toxin protein synthesis inhibition reporter | 9.2% of 290,000 active | inhibition, % at 38.7 µM; in the data active means inhibition mostly above about 28%, no sharp cut-off; inactive means mostly below about 43%
LmPK inhibitor – inhibitors of Leishmania mexicana pyruvate kinase | Q27686 | purified LmPK, Kinase-Glo ATP luminescence, 1 h | Potency, µM (titrated, usually from 57.5 µM), usual class: inhibitors | 0.37% of 290,000 active | AID 1721
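Purified LmPK (0.1 nM) with 0.5 mM PEP and 0.1 mM ADP in imidazole buffer pH 7.2 with MgCl2/KCl, 1 h at room temperature. ATP formed was read by luciferase luminescence and normalized to no-enzyme and uninhibited controls.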
Hits are given with their value; 0 = inactive; ? = inconclusive; - = not tested or not shown; [ ] = dose if it differs, or a comment. In the library only some 14% were active in any assay of this set; here they are far more common. Unless noted, the call rests on the fitted dose curve; in most records, active means well fitted curve in the direction sought with a large enough effect; inconclusive means small, poorly fitted or top-dose-only effect, or another doubt; inactive means no such curve, though single readings can be large; an effect the other way counts as inactive or inconclusive.

SMILES | FBPA Giardia inh | Cycloheximide cs | NS1 inh | Shiga inhibitor | LmPK inhibitor
CC(c1ccon1)N(C)C(=O)CCc1nnc(CCCCc2ccccc2)o1 (stereo not drawn) | 0 | 0 | 0 | 0 | 0
CCCCC(=O)Nc1ccc2c(c1)nc1n2CCOC1 | 0 | 20 | 0 | 89 | 0
CCOC(=O)[C@H]1[C@H]2COc3cc(OC)ccc3[C@@H]2N2C(=O)N(c3cccc(Cl)c3)C(=O)[C@@]12C | 0 | 0 | 0 | 0 | 0
Cc1cc(N2C(=O)C(O)=C(C(=O)c3ccco3)C2c2ccccc2F)no1 (stereo not drawn) | - | 0 | 0 | 0 | 0
CC1CCC(C(=O)O)NC1c1ccc(C#CCN(C)C)cc1 (stereo not drawn) | 0[12.9 µM] | - | - | - | -
O=C(Nc1nc2c(s1)C(=O)CCC2)c1ccccc1 | 0 | 43 | 0 | 0 | ?
CCC(CC)c1nnc(NC(=O)C2CC(=O)N(c3ccc4c(c3)OCCO4)C2)s1 (stereo not drawn) | 0 | 0 | 0 | 0 | 0
C=CC[C@@H]1C=C[C@H](O/N=C(\C)CCN2CCCc3nc(C)c(C)cc32)[C@H](CO)O1 | 0[12.9 µM] | - | - | - | -
O=[N+]([O-])c1ccc(CNc2ccc(Cl)cc2)s1 | 0 | 13 | 0 | 0 | 0
N#Cc1cc2c(nc1SCC(=O)Nc1ccc(Cl)cc1)C1CCN2CC1 | 0 | 23 | 0 | 0 | 0
Fc1ccc(-c2cnc(-c3cccs3)o2)cc1 | 0 | 42 | 0 | 134 | 0
O=C(N/N=C/c1ccccc1)c1ccc(OCc2ccccc2)cc1 | 0 | 0 | - | 0 | 0
Cn1c(N2CCN(C(c3ccccc3)c3ccccc3)CC2)nc2ccccc21 | 0 | 0 | 0 | 0 | 0
CCCc1c(NC(=O)Nc2ccc(F)cc2)cnn1-c1ccccc1 | 0 | 23 | 0 | 45 | 0
COc1ccc(N(C(=O)c2snc(C(N)=O)c2N)C(C(=O)NC2CCCC2)c2ccc(OC)c(OC)c2)cc1 (stereo not drawn) | 0 | 0 | ? | 0 | 0
Cc1cc(C)cc(NC(=O)CSc2ccc(-c3ccco3)nn2)c1 | 0 | 0 | 0 | 0 | 0
Clc1ccccc1C1SCC2Nc3ccccc3CN21 (stereo not drawn) | 0 | 48.8 | 0 | 0 | 0
O=C(N/N=C/c1ccc(O)cc1)c1csc2ccccc12 | 0 | 0 | 0 | 0 | 0
CC(C)n1nccc1NC(=O)Nc1ccccc1 | 0 | 0 | 0 | 0 | 0
COc1cccc(OCc2cc(C(=O)N(C)Cc3nccn3C)no2)c1 | 0 | 53 | 0 | 136 | 0
CC(CCc1ccccc1)NC(=O)CCC(=O)N1CCC(C(=O)O)CC1 (stereo not drawn) | 0 | 0 | 0 | - | 0
CCN1C(=O)/C(=C/c2nc3ccccc3c(=O)[nH]2)c2ccccc21 | 0 | 26 | 0 | 0 | 0
CCN(CC)C(=O)Cn1cc(C(=O)C(=O)NCCCN2CCCCC2)c2ccccc21 | - | 0 | 0 | 0 | 0
Cc1cc(OCc2cc(C(=O)N(C)Cc3ccccn3)no2)cc(C)c1Cl | - | 92 | 0 | 106 | 0
Cc1ccc(C(=O)c2nccn2C)cc1C | 0 | 42 | 0 | 0 | 0
SMILES | FBPA Giardia inh | Cycloheximide cs | NS1 inh | Shiga inhibitor | LmPK inhibitor
c1cnc(Oc2ccc3oc4ccccc4c3c2)nc1 | 0 | 44 | 0 | 56 | 0
Cc1ccc(NC(=O)CNCc2cccs2)c(Br)c1 | ? | 34.7 | 0 | 66.8 | 0
CCc1nc(CN(C)C(=O)C2CCC(=O)N(Cc3cccc(F)c3)C2)no1 (stereo not drawn) | 0 | 0 | 0 | 0 | 0
CCN(CC)c1ccc(C(=O)N/N=C/c2ccc(OC)cc2OC)cc1 | 0 | 0 | - | 0 | 0
COCC1CCCCN1C(=O)c1ccc2nc(Cc3ccc(OC)c(OC)c3)oc2c1 (stereo not drawn) | - | 12 | 0 | 0 | 0
Cc1ccc2c(c1)C(N1CCCC1=O)CC(c1ccco1)N2 (stereo not drawn) | ? | 53 | 0 | 92 | 11µM
COc1cc2[nH]c(C(=O)N3CCN(c4ccccc4F)CC3)cc2c(OC)c1OC | 0 | 0 | 0 | 0 | 0
Cc1cccc(-n2ncc3c(N4CCCC4)ncnc32)c1 | 0 | 32.5 | 0 | 85.5 | 0
CCOc1cccc(C(=O)Nc2cc(-c3nn4c(C)nnc4s3)ccc2C)c1 | 0 | 0 | 0 | 0 | 0
O=Cc1c(NCc2ccco2)nc2ccccn2c1=O | 0 | 16 | 0 | 0 | 0
COCC(=O)NC1CC(C)(C)Cc2c1cnn2-c1ccc(F)cc1 (stereo not drawn) | 0 | 0 | 0 | 0 | 0
CCOC(=O)/C(=N\Nc1ncnc2ccccc12)c1ccc(OC)cc1 | 0 | 27 | 0 | 0 | 0
CCOC(=O)c1oc2c(c1C)/C(=N/O)CCC2 | 0 | 41.2 | 0 | 65.5 | 0
O=C(N/N=C/c1c[nH]c2ccccc12)c1cc(-c2cccc3ccccc23)n[nH]1 | 0 | 18.6 | 0 | 0 | 0
Oc1ccccc1C=Nc1ccccc1-c1nc2ccccc2[nH]1 | 0 | 38 | 0 | 75 | 0
CC(=O)CSc1ncnc2sc3c(c12)CCC3 | 0 | 0 | - | 0 | 0
Cc1cc(C(=O)CN2C(=O)CCC2=O)c(C)n1Cc1ccccc1 | 0 | 30 | 0 | 0 | 0
O=C(c1cccc(F)c1)N1CCN(C(=O)c2cc(-c3ccc(Cl)cc3Cl)on2)CC1 | 0 | 0 | ? | 0 | 0
Cc1ccc(NC2=CC(=O)CC(c3ccco3)C2)c(N)c1 (stereo not drawn) | 0 | 37 | 0 | 79 | 0
C=CCNc1nc(Nc2ccc([N+](=O)[O-])cc2)nc(OC)n1 | 0 | 0 | - | 0 | 0
Cc1ccc(C)c(N2CCN(S(=O)(=O)c3ccc4c(c3)NC(=O)CS4)CC2)c1 | - | 0 | 0 | 0 | 0
Cc1cc2oc(=O)cc(-c3ccccc3)c2c(C)c1-c1ccoc1 | 0 | 0 | - | 0 | -
COC(=O)CSc1nc(N)c(C#N)c(-c2ccco2)c1C#N | 0 | 0 | 0 | 0 | 0
Cn1c(SCc2ccccc2)nnc1-c1ccco1 | 0 | 41 | - | 82 | 0
Oc1ccc(/C=N/N=C/c2ccc(O)cc2)cc1 | 0 | 50 | 0 | 115 | 0
SMILES | FBPA Giardia inh | Cycloheximide cs | NS1 inh | Shiga inhibitor | LmPK inhibitor
O=C(NCC(=O)N1CCCCCC1)c1ccc(Cl)cc1 | 0 | 29.4 | 0 | 64.8 | 0
CCCCCC(=O)N/N=C(\C)c1ccccn1 | 0 | 0 | 0 | 0 | 0
COc1ccc(-c2coc3c(O)c(OC)ccc3c2=O)cc1 | 0 | - | - | - | -
c1ccc(Cc2nn3c(COc4ccccc4)nnc3s2)cc1 | 0 | 13 | 0 | 60 | 0
COC(=O)c1ccc(NC(=O)Nc2ccc(OC)cc2)cc1 | 0 | 0 | 0 | 60 | 0
Cc1nnc(Oc2ccccc2F)c2ccccc12 | 0 | 33 | 0 | 106 | 0
c1ccc(B2OC[C@@H]3OB(c4ccccc4)O[C@H]([C@@H]4COB(c5ccccc5)O4)[C@@H]3O2)cc1 | - | - | 0 | - | -
CC(C)COC(=O)C(C)Nc1n[nH]c(=S)[nH]c1=O (stereo not drawn) | 0 | 0 | 0 | 0 | 0
N[C@@H](Cc1c[nH]c2ccc([N+](=O)[O-])cc12)C(=O)O | - | - | 0 | - | -
